A short description of experiment [1]: qHTS of pediatric cancer cell lines to identify multiple opportunities for drug repurposing: Primary screen for DAOY cells (AID 1347090). Note: nearly all actives have a fitted effect of over 55% in size. The essentials:
(§1)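 Eight- or eleven-point concentration series, 48 h treatment at 37 degrees C in growth media; readout CellTiter-Glo luminescence. Potency and efficacy were taken from the concentration-response curves.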
On the technique in general: In qHTS, concentration-response curves come from the screen itself.

The nature of experiment [2]: qHTS of pediatric cancer cell lines to identify multiple opportunities for drug repurposing: Primary screen for A673 cells (AID 1347092). Note: nearly all actives have a fitted effect of over 45% in size. The gist of the method:
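Cell viability of A673 measured by CellTiter-Glo ATP luminescence after 48 hours compound exposure. Dilution series spanned 0.78 nM to 46 µM (MIPE, 11-point) or 0.59 nM to 46 µM (NPC, 8-point); bortezomib 2.3 uM positive control.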

Experiment [3] in a line: qHTS of pediatric cancer cell lines to identify multiple opportunities for drug repurposing: Primary screen for SK-N-MC cells (AID 1347093). The essentials:
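Metabolically active cells were quantified by ATP-dependent luminescence (CellTiter-Glo, 15 min at room temperature) following 48 h treatment. Cells had been plated at 500-1,000 per well and settled for 5 h beforehand.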

A short description of experiment [4]: qHTS of pediatric cancer cell lines to identify multiple opportunities for drug repurposing: Primary screen for BT-37 cells (AID 1347094). The gist of the method:
(§2)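 500-1,000 cells/well; 5 h pre-incubation 37 °C/5% CO2; compound pinned; 48 h; CellTiter-Glo, 15 min RT; luminescence. MIPE 11-pt from 0.78 nM, NPC 8-pt from 0.59 nM final. Bortezomib 2.3 µM final as positive control.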

The nature of experiment [5]: qHTS of pediatric cancer cell lines to identify multiple opportunities for drug repurposing: Primary screen for NB-EBc1 cells (AID 1347095). The essentials:
as §2

A short description of experiment [6]: qHTS of pediatric cancer cell lines to identify multiple opportunities for drug repurposing: Primary screen for U-2 OS cells (AID 1347096). Note: nearly all actives have a fitted effect of over 50% in size. The gist of the method: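 Cells (500-1,000/well) in growth media were settled 5 h at 37 degrees C, then given compounds for 48 h. Viability was read as CellTiter-Glo luminescence. Primary runs used MIPE at 11 points (0.78 nM-46 µM) and NPC at 8 points (0.59 nM-46 µM); follow-ups used 11 points.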

The nature of experiment [7]: qHTS of pediatric cancer cell lines to identify multiple opportunities for drug repurposing: Primary screen for SJ-GBM2 cells (AID 1347091). The essentials:
as §1

Inconclusive results are not listed. The source made the active and inactive calls. Calls come from the whole dose curve; as a rule, active = well fitted curve in the direction sought with a large enough effect; inconclusive = small, poorly fitted or top-dose-only effect, or another doubt; inactive = no such curve, though single readings can be large; an effect the other way counts as inactive or inconclusive.
Potency is the fitted concentration of half-maximal effect.

As for `NCC(=O)Nc1ccc(-n2nc(C(F)(F)F)cc2-c2ccc3c(ccc4ccccc43)c2)cc1`, the Potency was 23.5 µM (active) in experiment [1]; 23.5 µM (active) in experiment [2]; 0.0372 µM (active) in experiment [3]; 24.3 µM (active) in experiment [4]; 0.833 µM (active) in experiment [5].

For `Nc1cccc(-c2cc3c(Oc4cccc(O)c4)ncnc3[nH]2)c1`, the Potency was 7.43 µM (active) in experiment [1], 14.8 µM (active) in experiment [2], 1.05 µM (active) in experiment [3] and 3.72 µM (active) in experiment [5]. Moreover, the Potency entry in experiment [6] is “inactive”.

`COc1cc2c(cc1-c1c(C)noc1C)ncc1[nH]c(=O)n([C@H](C)c3ccccn3)c12`: the Potency was 18.7 µM (active) in experiment [1]; 16.6 µM (active) in experiment [7]; 4.69 µM (active) in experiment [2]; 1.18 µM (active) in experiment [3]; 16.6 µM (active) in experiment [5]; 18.7 µM (active) in experiment [6].

Consider `NC(=O)c1c(OCc2c(F)cc(Br)cc2F)nsc1NC(=O)NCCCCN1CCCC1`, for which the Potency in experiment [1] is 23.5 µM (active); in experiment [7] it was 20.9 µM (active); in experiment [2], 18.7 µM (active); in experiment [4], 24.3 µM (active); in experiment [5], 2.64 µM (active). Further, the Potency entry in experiment [6] is “inactive”.

Consider `C=CC(=O)Nc1cccc(Oc2nc(Nc3ccc(N4CCN(C)CC4)cc3OC)ncc2Cl)c1`, for which the Potency in experiment [1] is 0.0372 µM (active); in experiment [5] it was 2.35 µM (active); in experiment [6], 23.5 µM (active).

For `COc1cc2c(Oc3ccc4[nH]c(C)cc4c3F)ncnc2cc1OCCCN1CCCC1`, the Potency is 18.7 µM (active) in experiment [1]; 6.62 µM (active) in experiment [7]; 18.7 µM (active) in experiment [2]; 24.3 µM (active) in experiment [4]; 4.18 µM (active) in experiment [5]. The Potency entry in experiment [6] is “inactive”.

As for `COc1cc(OC2CCN(C)CC2)ccc1Nc1ncc2c(n1)n(C1CCCC1)c(=O)n2C`, the Potency in experiment [1] was 23.5 µM (active); in experiment [7], 16.6 µM (active); in experiment [2], 14.8 µM (active); in experiment [3] it was 3.32 µM (active); in experiment [5] it was 8.33 µM (active); in experiment [6] it was 23.5 µM (active).

Consider `CC(C)=CCCC(C)=CCCC(C)=CCSc1ccccc1C(=O)O`, for which the Potency in experiment [7] was 0.833 µM (active); in experiment [2], 5.9 µM (active); in experiment [3] it was 0.743 µM (active); in experiment [4] it was 7.69 µM (active); in experiment [5], 5.9 µM (active).

For `COc1cc(-c2nn(C3CCC(N4CCN(C(C)=O)CC4)CC3)c3ncnc(N)c23)ccc1NC(=O)c1cc2ccccc2n1C` (centres undefined), the Potency in experiment [7] is 1.87 µM (active); in experiment [2], 0.235 µM (active); in experiment [3], 0.743 µM (active).

In the case of `COc1cccc(-c2ccc(NC(=O)C3=C(C(=O)O)CCC3)c(F)c2)c1`, the Potency was 11.8 µM (active) in experiment [7], 1.32 µM (active) in experiment [3], 19.3 µM (active) in experiment [4] and 3.72 µM (active) in experiment [5]. Moreover, the Potency entry in experiment [6] was “inactive”.

As to `NC1(Cc2ccc(Cl)cc2)CCN(c2ncnc3[nH]ccc23)CC1`, the Potency in experiment [7] was 5.26 µM (active); in experiment [2] it was 14.8 µM (active); in experiment [3], 3.32 µM (active); in experiment [5], 11.8 µM (active).

For `O=C(Nc1nc2cccc(-c3ccc(CN4CCS(=O)(=O)CC4)cc3)n2n1)C1CC1`, the Potency in experiment [7] was 18.7 µM (active); in experiment [2], 11.8 µM (active); in experiment [3] it was 5.26 µM (active); in experiment [4] it was 19.3 µM (active); in experiment [5], 10.5 µM (active). For the same molecule, in experiment [6], the Potency result was “inactive”.

As to `Cc1cc(Nc2ncnc3ccc(-c4ccc(CNCCS(C)(=O)=O)o4)cc23)ccc1Oc1ccn2ncnc2c1`, the Potency was 9.35 µM (active) in experiment [1]; 0.235 µM (active) in experiment [2]; 4.18 µM (active) in experiment [3]; 6.11 µM (active) in experiment [4]; 4.18 µM (active) in experiment [5].

Turning to `Cc1cccc(C=NNc2cc(N3CCOCC3)nc(OCCc3ccccn3)n2)c1`, the figures for the Potency in experiment [7], in experiment [2] and in experiment [5] were 1.32 µM (active), 7.43 µM (active) and 1.32 µM (active), respectively.

As for `Cn1c(=O)n(-c2ccc(C(C)(C)C#N)cc2)c2c3cc(-c4cnc5ccccc5c4)ccc3ncc21`, the Potency in experiment [7] was 0.0662 µM (active); in experiment [2] it was 0.0296 µM (active); in experiment [4], 0.0544 µM (active); in experiment [5], 0.372 µM (active).

For the molecule `Fc1cc(-c2cccc3ncc(-c4cnn(C5CCNCC5)c4)nc23)cc(F)c1CN1CCOCC1`, the Potency in experiment [7] is 16.6 µM (active); in experiment [2], 18.7 µM (active); in experiment [3], 14.8 µM (active); in experiment [4], 24.3 µM (active). Further, the Potency result in experiment [6] is “inactive”.

Take `CCN1CCN(CC(=O)Nc2ccc(-c3cccc4c(=O)cc(N5CCOCC5)oc34)c3sc4ccccc4c23)CC1`: the Potency in experiment [7] was 0.743 µM (active); in experiment [2], 2.35 µM (active); in experiment [3] it was 0.59 µM (active); in experiment [4] it was 4.85 µM (active); in experiment [5] it was 1.18 µM (active).

Regarding `CN(C)CC=CC(=O)Nc1cc2c(Nc3ccc(F)c(Cl)c3)ncnc2cc1O[C@H]1CCOC1`, the Potency in experiment [1] was 5.9 µM (active); in experiment [7], 3.72 µM (active); in experiment [3], 1.66 µM (active); in experiment [4] it was 21.7 µM (active); in experiment [5] it was 9.35 µM (active); in experiment [6] it was 18.7 µM (active).

Take `COCCOc1ccc2c(c1)ncn2-c1ccc2cccc(N3CCC(N)CC3)c2n1`: the Potency in experiment [1] was 23.5 µM (active); in experiment [7], 11.8 µM (active); in experiment [2], 4.69 µM (active); in experiment [4], 24.3 µM (active); in experiment [5], 23.5 µM (active); in experiment [6] it was 18.7 µM (active).

With `CN(C1CCc2c(c3ccccc3n2CC(=O)O)C1)S(=O)(=O)c1ccc(F)cc1` (centres undefined), the Potency in experiment [1] was 5.9 µM (active); in experiment [2] it was 0.935 µM (active); in experiment [3], 0.935 µM (active). For the same molecule, the Potency result in experiment [6] is “inactive”.

As to `Cc1cn2c(-c3cn[nH]c3)cnc2c(Nc2ccc(C(=O)N3CCNCC3)cc2F)n1`, the Potency in experiment [1] is 18.7 µM (active); in experiment [2] it was 14.8 µM (active); in experiment [3], 1.66 µM (active); in experiment [4], 17.2 µM (active).

Turning to `COc1cc2ncn(-c3cc(OCc4ccccc4C(F)(F)F)c(C(N)=O)s3)c2cc1OC`, the Potency in experiment [1] was 0.372 µM (active); in experiment [7], 0.662 µM (active); in experiment [2], 0.469 µM (active); in experiment [4], 19.3 µM (active); in experiment [5], 4.69 µM (active); in experiment [6], 23.5 µM (active).

For the molecule `c1cc(-c2cnn3cc(-c4ccc(OCCN5CCCCC5)cc4)cnc23)ccn1`, the Potency in experiment [1] was 18.7 µM (active); in experiment [7] it was 16.6 µM (active); in experiment [3] it was 9.35 µM (active); in experiment [4], 17.2 µM (active); in experiment [5], 23.5 µM (active). In addition, the Potency result in experiment [6] is “inactive”.

Take `O=C(O)C1(Cc2cccc(Nc3nccs3)n2)CCC(Oc2cccc(Cl)c2F)CC1` (centres undefined): in experiment [3], the Potency is 1.66 µM (active). The Potency entry in experiment [4] and in experiment [6] was “inactive” each time.

With `Cn1cc(-c2ccncc2)c(-c2ccc(OCc3ccc4ccccc4n3)cc2)n1`, the Potency is 4.69 µM (active) in experiment [1], 3.72 µM (active) in experiment [2] and 9.35 µM (active) in experiment [3]. The Potency result in experiment [6] was “inactive”.

Consider `Cc1cc(CN2CCN(c3c(Br)cnc4nc(-c5ccc(N6CCN(C)CC6)cc5)[nH]c34)CC2)no1`, for which the Potency in experiment [7] was 5.9 µM (active); in experiment [2] it was 23.5 µM (active); in experiment [3], 1.18 µM (active); in experiment [5], 2.35 µM (active). Also, the Potency result in experiment [6] was “inactive”.

Take `COC(=O)Nc1ccc(-c2nc(N3CCOCC3)c3cnn(C4CCN(Cc5cccnc5)CC4)c3n2)cc1`: the values for the Potency in experiment [1], in experiment [7] and in experiment [5] were 4.69 µM (active), 0.743 µM (active) and 1.18 µM (active), respectively. In addition, the Potency result in experiment [6] is “inactive”.

Take `COc1cc(C(=O)N2CCC(N3CCN(C)CC3)CC2)ccc1Nc1ncc2c(n1)N(C)c1ccccc1C(=O)N2C`: the Potency is 11.8 µM (active) in experiment [2], 10.5 µM (active) in experiment [3] and 16.6 µM (active) in experiment [5]. For the same molecule, in experiment [6], the Potency result was “inactive”.

Source of the values: PubChem BioAssay (NCATS).
